This is a sample that favours compounds with a hit; in the whole collection about 2.4% have one here.
D2 ag-1: activates the human D2 dopamine receptor. AID 485358. activation, % at 2 µM. HEK293 T-REx D2 cells, calcium flux agonist mode. 340,000 compounds, 0.53% hits. P14416;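 active = activation over 3 SD above normal in the single-dose calcium agonist read, cut at about 30% in these data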; note: 0% is about no effect
Target sequence (P14416 whole entry, looked up): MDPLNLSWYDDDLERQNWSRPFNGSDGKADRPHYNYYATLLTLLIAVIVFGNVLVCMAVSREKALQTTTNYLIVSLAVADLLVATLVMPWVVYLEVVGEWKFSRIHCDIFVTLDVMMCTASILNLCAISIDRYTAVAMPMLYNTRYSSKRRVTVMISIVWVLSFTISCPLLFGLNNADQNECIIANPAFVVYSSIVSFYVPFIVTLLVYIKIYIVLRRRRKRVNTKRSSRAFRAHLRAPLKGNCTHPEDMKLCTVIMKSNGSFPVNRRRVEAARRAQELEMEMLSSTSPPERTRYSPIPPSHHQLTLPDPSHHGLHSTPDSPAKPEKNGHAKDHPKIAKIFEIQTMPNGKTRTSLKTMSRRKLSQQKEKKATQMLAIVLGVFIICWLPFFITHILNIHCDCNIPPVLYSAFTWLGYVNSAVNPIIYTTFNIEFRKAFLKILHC
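In this primary screen, compounds producing a positive calcium signal within 180 s of addition to tetracycline-induced, force-coupled HEK293 Trex D2 cells are flagged; cells are dye-loaded with a no-wash calcium kit beforehand.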
D2 ag-2: agonists of human D2 dopamine receptor (beta-arrestin) | DiscoveRx PathHunter D2 beta-arrestin, luminescence, 90 min; 100% = 57 uM dopamine signal | 360,000 compounds, 0.084% hits | activation, % (test concentration not listed) | P14416; in the data active = activation above about 40%; inconclusive = between about 15% and that limit
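DiscoveRx PathHunter D2 beta-arrestin cells (2,100/well) attached overnight, then compound-stimulated 90 min at 37 C in HBSS/10 mM HEPES/0.1% Tween-20 buffer; beta-galactosidase complementation read by luminescence after 1 h at ambient temperature. Dopamine 57 uM final (EC100) as control.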
D2 PAM-1: positive allosteric modulators of human D2 dopamine receptor | P14416 | DiscoveRx D2 beta-arrestin cells, luminescence, 90 min; 100% = 57 uM dopamine signal | potentiation, % (test concentration not listed) | 360,000 compounds, 0.23% hits | AID 624464; in the data active = potentiation above about 50%; inconclusive = mostly about 30% to 49%
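PathHunter D2 cells, attached overnight at 37 deg C, received compound in DMSO plus dopamine at EC20 (50 nM final) for 90 min at 37 deg C. Beta-arrestin recruitment was read as luminescence after 1 h with detection reagent at ambient temperature.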
D2 antag: antagonists of human D2 dopamine receptor; P14416; HEK293 TREx D2 cells, calcium flux, dopamine EC80; inhibition, % at 10 µM; 340,000 compounds, 2% hits; in the data active = inhibition above about 30%; inactive = below that, where a call was filed; note: 0% is about no effect
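Compounds are added to dye-loaded, induced HEK293 T-REx cells coupled to calcium release via D2; after a 3 min kinetic read an EC80 dopamine stimulus is given and fluorescence is recorded for 3 more min.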
D2 PAM-2: positively modulates the human D2 dopamine receptor allosterically; P14416; HEK293 T-REx D2, calcium flux, EC20 dopamine potentiation; potentiation, % at 10 µM; 340,000 compounds, 0.34% hits;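 active = potentiation over 3 SD above the plate norm, cut at about 30% in these data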; note: 0% is about no effect
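Cells plated with tetracycline inducer and held overnight at 30 C; calcium dye loaded 30–90 min at room temperature; baseline taken, compound added and read 180 s; EC20 dopamine then added and read 180 s.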
D3 ag: D3 receptor agonism confirmed, beta-arrestin readout; shares compounds with D2 ag-1; DiscoveRx D3 beta-arrestin cells, luminescence, 90 min; Potency, µM (doses to about 76.9 µM), without a hit: top-dose activation, usual class: activators; 2,300 compounds, 4% hits;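 note: potency is the fitted concentration of half-maximal effect; 100% = dopamine control response; nearly all actives have a fitted effect of over 70% in size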
D2 ag-3: D2 receptor agonism, beta-arrestin counterscreen. Potency, µM (doses to about 76.9 µM), for inactives: at the top dose activation, usual class: activators. DiscoveRx PathHunter D2 beta-arrestin, luminescence, 90 min; response scale: percent relative to full dopamine signal. shares compounds with D2 ag-1. 2,300 compounds, 5.9% hits; note: potency is the fitted concentration of half-maximal effect; % of control where 0% means no effect; nearly all actives have a fitted effect of over 70% in size
The depositor's hits bear a star; ? = inconclusive; · = no result shown; ! = not active in a repeat. Unless noted, calls come from the whole dose curve; as a rule, active = well fitted activation curve with a large enough effect; inconclusive = small, poorly fitted or top-dose-only effect; inactive = flat fitted curve, though single readings scatter.

SMILES	D2 ag-1	D2 ag-2	D2 PAM-1	D2 antag	D2 PAM-2	D3 ag	D2 ag-3
CCOC(=O)c1sc2nc3c(cc2c1N)COC(C)(CC)C3 (centres undefined)	0.1	0.5	-21.5	12.7	-6.2	·	·
CN1CCC2(CC1)C1CN(C)CC=C1C(C#N)=C(N)C2(C#N)C#N (centres undefined)	45.6*!	13.6	2.8	30.0	-17.3	29.5%	?
COc1ccc(Cl)cc1N(C(=O)c1ccco1)C(C(=O)NC1CCCC1)c1cccnc1 (centres undefined)	-2.2	-5.1	-9.9	3.6	-2.8	·	·
Cc1ccc(/C=N/N2CCN(c3ccccn3)CC2)cc1	1.5	-0.9	-8.5	-15.4	12.6	·	·
CC(CCc1ccc(O)cc1)NC1C2CC3CC(C2)CC1C3 (centres undefined)	37.5*	3.7	-20.5	71.4*	-24.2	-3.3%	10.2%
O=c1[nH]c(CN(CCc2ccccc2)S(=O)(=O)c2ccc(Cl)cc2)nc2ccccc12	25.1	-0.5	-12.2	-1.8	-8.6	-10.3%	7.4%
Cc1ccccc1NC(=O)C[n+]1cc(-c2ccccc2)n2c1CCC2	·	0.7	-4.5	·	·	-10.2%	8.3%
O=C(NCCCN1CCN(c2ccccc2F)CC1)Nc1ccccc1[N+](=O)[O-]	73.5*	?	-16.5	99.0*	-25.3	16.5%	?
Cc1ccc(C)c(NC(=O)CN2CCCN(Cc3cccc(Cl)c3)S2(=O)=O)c1	-0.3	·	·	·	-13.2	·	·
Cc1nc2sc(C(c3ccccc3)N3CCN(C(=O)c4ccco4)CC3)c(O)n2n1 (centres undefined)	62.4*	-0.8	-12.2	10.0	-27.5	-2.8%	-3.7%
O=C(NCCc1ccccc1)c1cc(Sc2cccc(Cl)c2)nc2ccccc12	0.4	·	·	·	10.0	·	·
COC(=O)c1c(-c2cccs2)csc1NC(=O)COc1ccc(C(C)(C)C)cc1	2.3	·	·	·	-0.8	·	·
Cc1ccc(-n2nc(CO)c(C(=O)NC(C)c3ccccc3)n2)cc1C (centres undefined)	·	·	·	·	-0.1	·	·
CCc1nc(C)cn1S(=O)(=O)c1cc(C)c(OC)cc1C	63.6*	-4.7	-2.5	-19.6	-22.0	5.0%	3.0%
N#C/C(=C/c1ccc(N2CCOCC2)o1)C(=O)NC1CCCCC1	17.7	-19.2	-17.1	5.0	4.7	·	·
CCCn1c(N2CCN(C(=O)Nc3ccc(Cl)cc3)CC2)nc2ccccc21	·	?	6.9	·	·	13.0%	?
CCCCN(C)C(=O)c1nc2ccccn2c1CN1CCN(c2ccccn2)CC1	52.6*	0.9	-10.7	4.8	-24.6	29.0%	11.4%
O=C(Cn1c(=O)n(Cc2ccco2)c(=O)c2sc3ccccc3c21)Nc1ccc(F)cc1F	1.3	·	·	·	·	·	·
COc1ccc(NC(=O)CN(C)C(=O)C2CSC3(C)CCC(=O)N23)cc1 (centres undefined)	0.5	-3.3	5.9	-10.1	0.1	-3.3%	0.7%
CCOc1ccc(-c2nc(SCC(=O)Nc3cc(F)ccc3F)n3[nH]c(=O)cc3n2)cc1	·	·	·	·	1.8	·	·
CCOC(=O)N1CCC(NC(=O)c2ccc(CS(=O)c3cccc(Cl)c3)o2)CC1 (centres undefined)	43.6*	1.0	-7.1	54.1*	-15.0	-2.6%	-0.4%
CCOc1ccc(NC(=O)c2oc3ccccc3c2NC(=O)Cc2cccs2)cc1	-0.2	·	·	·	7.8	·	·
O=C(Cc1cccc(NC(=O)C2CCN(C(=O)C3CC3)CC2)c1)Nc1cccc(C(=O)N2CCCC2)c1	0.8	1.8	9.6	2.2	4.4	-3.8%	-4.7%
CC(C)(C)C(=O)NC(=S)NNC(=O)c1sc2ccccc2c1Cl	146.0*	-10.6	-9.0	56.6*	9.3	-26.0%	-12.0%
OC1(CNCc2ccccc2)C2CC3CC(C2)CC1C3 (centres undefined)	49.4*	0.8	-14.4	56.5*	-19.0	-16.5%	3.9%
SMILES	D2 ag-1	D2 ag-2	D2 PAM-1	D2 antag	D2 PAM-2	D3 ag	D2 ag-3
CCOC(=O)C1CCN(c2c(C(=O)c3ccc(C)cc3)cnc3ccc(F)cc23)CC1	-0.1	·	·	·	-0.7	·	·
COc1ccc2ccccc2c1CN1CCN(C(=O)c2ccccc2)CC1	2.3	-1.5	-12.3	-15.6	-14.5	·	·
CCOC(=O)N1CCC(N2CCCC(C(=O)c3ccccc3OC)C2)CC1 (centres undefined)	73.7*	?	10.1	70.3*	-14.8	-2.4%	?
COC(=O)c1ccc(/C=N\NC(=O)CC(=O)NCCc2ccccc2)cc1	0.1	-3.0	-3.5	-13.5	-7.7	·	·
COc1ccc(N2CCN(Cc3nc(N)nc(N4CCCc5ccccc54)n3)CC2)cc1	48.7*	3.7	-9.4	7.4	-12.4	4.4%	13.9%
CN(CC(=O)Nc1ccc(Cl)c(C(F)(F)F)c1)C(=O)C1CC(=O)N(CCc2ccccc2)C1 (centres undefined)	1.2	-0.2	-35.9	-4.9	3.8	-1.9%	1.8%
NC(=O)c1ccc(SCC(=O)OCC(=O)NC2CCCCCCC2)c([N+](=O)[O-])c1	-0.1	10.4	-0.4	9.6	4.2	14.2%	0.5%
COc1ccc(N2CCN(Cc3nc(N)nc(Nc4ccc(C)c(Cl)c4)n3)CC2)cc1	1.6	1.2	-11.7	-10.4	-4.0	·	·
Clc1ccccc1/C=N/N1CCN(Cc2ccccc2)CC1	0.3	-0.3	-5.6	-9.1	-7.5	·	·
CCCCC(O)CN1CCC(c2ccccc2)CC1 (centres undefined)	52.0*	-0.6	-47.2	48.3*	-25.3	-10.4%	2.0%
O=C(Cc1ccc(Cl)cc1)SCc1ccccc1	14.9	-1.4	-7.7	-17.3	3.0	-19.9%	-4.8%
CCOC(=O)c1c(Nc2ccc(OC)cc2)nnc(-c2ccccc2)c1-c1ccccc1	0.7	·	·	·	-12.2	·	·
COc1ccc(C2=C(C)C(N3CCC(C(=O)Nc4ccc(F)cc4C)CC3)=NS2(=O)=O)cc1	-1.2	·	·	·	7.9	·	·
COc1ccc([N+](=O)[O-])c(OC)c1C(=O)Nc1ccc(F)cc1F	-0.4	-0.3	-10.4	22.4	0.7	-6.4%	-2.0%
Cc1ccc(CCNC(=O)c2ccc3c(c2)c(C)c(C)n3Cc2ccccc2)cc1	0.1	·	·	·	2.4	·	·
O=C(Nc1ccccc1F)c1ccc(CN2CCN(c3ccccc3)CC2)cc1	85.1*	?	9.8	80.9*	-18.0	16.3%	17.8µM*
Cc1ccc(S(=O)(=O)NCC(c2ccco2)N2CCN(c3ccccc3F)CC2)cc1 (centres undefined)	-0.3	·	·	·	4.7	·	·
COc1cccc(-c2nc(S(=O)(=O)c3ccc(Cl)cc3)c(NCc3ccccc3)o2)c1	·	·	·	·	7.6	·	·

High-throughput results deposited in PubChem BioAssay by National Center for Advancing Translational Sciences (NCATS).
